About 83,000 compounds went through this panel and 20% of them were active in at least one assay; those are over-represented in the sample as a whole.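 In brief: 96-well plates, 48 h treatment, single concentration, percent growth endpoint.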 Values without a mark were called inactive. The source made the active and inactive calls. Rule for the calls: active = growth percent below 10; inactive = the rest.
These molecules were tested on SF-295 CNS (assay: NCI-60 one-dose screen, 48 h (100 = growth as untreated, 0 = no growth, -100 = all killed)). Conditions: 10 µM unless noted.

Compound	growth
COc1cc2cc(Oc3ccc(NC(=O)Nc4ccc(Cl)c(C(F)(F)F)c4)cc3)c(C)nc2cc1OCCN1CCCCC1	57.5%
CN1CCN(c2ccc3nc(-c4ccc5nc(-c6ccc(C(F)(F)F)cc6)[nH]c5c4)[nH]c3c2)CC1	50.9%
Cc1c(C(=O)Nc2nc(-c3ccccc3)cs2)nnn1-c1ccccc1Br	31.2% [50 µM]
Clc1ccc(Nc2nc(Nc3ccccc3)nc(Nc3ccc(-c4cc(-c5ccc(Cl)cc5)on4)cc3)n2)cc1	54%
C=C1CC[C@@H]2[C@@](C)(CCC[C@]2(C)C(=O)O)[C@@H]1CC[C@H](CO)CCO	103%
COC(=O)CCC(=O)c1ccccc1	91.8%
COc1ncnc2c1ncn2C/C(Br)=C(\Br)CCl	97.2%
CN1CCC(OC2c3ccccc3CCc3ccccc32)CC1	88.6%
O=[N+]([O-])c1ccc(C=C2C(Cl)=C(Cl)C(Cl)=C2Cl)cc1	86.3%
COc1ccc(OC)c(/C=C2\Oc3cc(O)ccc3C2=O)c1	98.6%
COC(=O)[C@@]12CC[C@@H](C)[C@]3(C[C@@H](c4ccoc4)OC3=O)[C@H]1CC[C@@H]1O[C@@]12C	100%
COc1ccc(-c2nc3sc(C)cn3c2/C=C/C(=O)c2cc(OC)c(OC)c(OC)c2)cc1	51.3%
C=CC(=O)N1CC2(CC(n3nc(-c4ccc(Oc5ccccc5)cc4)c4c(N)ncnc43)C2)C1	70.4%
Cc1cc(=O)c2c(C)ccc(C)c2[nH]1	91.4%
O=C1CN2CCC1C/C2=C\c1ccnc2c(Cl)cccc12 (stereo unspecified)	91.2%
O=C1c2ccccc2-c2nnc(-c3ccc(Br)cc3)cc21	13.6%
COc1ccc(-c2nn(-c3ccc(NC(=O)c4ccc(Cl)c(Cl)c4)cc3)cc2-c2ccncc2)cc1Cl	-31.5% (active)
O=c1oc2ccccc2cc1-c1csc(N=Nc2c(O)[nH]c3ccc(Cl)cc23)n1	98.6%
COc1cc2nc(N3CCC[C@H](NC4=CC(=O)c5ccccc5C4=O)C3)nc(N)c2cc1OC	-96.8% (active)

Compound	growth
O=C1C(N2CCOCC2)=Cc2cccc3cccc1c23	112%
CCOC(=O)c1c(-c2cc(OC)c(OC)c(OC)c2)csc1N	65.4%
N#Cc1c(-c2cccc(F)c2)cc(-c2ccc(Br)s2)[nH]c1=O	73.4%
COc1ccc(NC(=O)c2ccc3c(c2)nc(-c2ccc(Cl)cc2)n3-c2cc(C(C)(C)C)[nH]n2)cc1	67.8%
Oc1cccc(Nc2nc(-c3ccccn3)cs2)c1	99.4%
O=S(=O)(/N=C1C=C/C(=N\S(=O)(=O)c2ccccc2)c2ccccc2\1)c1ccccc1	116%
O=C(COc1cccc(/C=C2\COc3ccccc3C2=O)c1)c1ccccc1	115%
Cc1ccc(S(=O)(=O)N2CCc3ccc(O)c4c3C2Cc2cc(Cl)ccc2-4)cc1 (stereo unspecified)	84.7%
COc1ccc(OC)c(C2C(C#N)=C(N)Oc3cc(O)ccc32)c1 (stereo unspecified)	83.3%
CC(=O)N(CC(O)CO)c1c(I)c(C(=O)NCCO)c(I)c(C(=O)NCC(O)CO)c1I (stereo unspecified)	118%
N#CC1=C(N)Oc2cc(N)ccc2C1c1ccc(F)cc1 (stereo unspecified)	72.2%
CCN(CC)CCCNc1ccc(C)c2sc3ccccc3c(=O)c12	32.5%
COc1ccc(/C=C2\Oc3cc(C)c(Cl)cc3C2=O)cc1OC	95.7%
Cc1nc2ccc(Cl)cc2n1C	104%
COc1ccc(/C=N/NC(=O)c2cnn(CC(O)Cc3ccccc3)c2N)cc1OC1CCCC1 (stereo unspecified)	83.8%
COc1ccc(-c2csc3c2-n2cccc2C3=O)cc1O	-31.7% (active)
COc1cc(C(F)(F)F)ccc1-c1cc(-c2ccc(F)cc2)n[nH]1	97.6%
C[C@@H](Oc1cc(-c2cnn(C3CC4(CCNCC4)C3)c2)cnc1N)c1c(F)ccc(Cl)c1Cl	-10.2% (active)
CC(C)NCC(O)COc1ccc(CCOCC2CC2)cc1 (stereo unspecified)	108%

What follows are molecules tested on SF-539 CNS in the same assay as above. Conditions: 10 µM unless noted.

Compound	growth
COc1cc2cc(Oc3ccc(NC(=O)Nc4ccc(Cl)c(C(F)(F)F)c4)cc3)c(C)nc2cc1OCCN1CCCCC1	-89.8% (active)
CN1CCN(c2ccc3nc(-c4ccc5nc(-c6ccc(C(F)(F)F)cc6)[nH]c5c4)[nH]c3c2)CC1	47.2%
Cc1c(C(=O)Nc2nc(-c3ccccc3)cs2)nnn1-c1ccccc1Br	63.8% [50 µM]
Clc1ccc(Nc2nc(Nc3ccccc3)nc(Nc3ccc(-c4cc(-c5ccc(Cl)cc5)on4)cc3)n2)cc1	54.2%
C=C1CC[C@@H]2[C@@](C)(CCC[C@]2(C)C(=O)O)[C@@H]1CC[C@H](CO)CCO	105%
COC(=O)CCC(=O)c1ccccc1	99.9%
COc1ncnc2c1ncn2C/C(Br)=C(\Br)CCl	11.8%
CN1CCC(OC2c3ccccc3CCc3ccccc32)CC1	102%
O=[N+]([O-])c1ccc(C=C2C(Cl)=C(Cl)C(Cl)=C2Cl)cc1	75.8%
COc1ccc(OC)c(/C=C2\Oc3cc(O)ccc3C2=O)c1	95.4%
COC(=O)[C@@]12CC[C@@H](C)[C@]3(C[C@@H](c4ccoc4)OC3=O)[C@H]1CC[C@@H]1O[C@@]12C	105%
COc1ccc(-c2nc3sc(C)cn3c2/C=C/C(=O)c2cc(OC)c(OC)c(OC)c2)cc1	77.6%
C=CC(=O)N1CC2(CC(n3nc(-c4ccc(Oc5ccccc5)cc4)c4c(N)ncnc43)C2)C1	10.1%
Cc1cc(=O)c2c(C)ccc(C)c2[nH]1	107%
O=C1CN2CCC1C/C2=C\c1ccnc2c(Cl)cccc12 (stereo unspecified)	110%
O=C1c2ccccc2-c2nnc(-c3ccc(Br)cc3)cc21	56.7%
COc1ccc(-c2nn(-c3ccc(NC(=O)c4ccc(Cl)c(Cl)c4)cc3)cc2-c2ccncc2)cc1Cl	26%
O=c1oc2ccccc2cc1-c1csc(N=Nc2c(O)[nH]c3ccc(Cl)cc23)n1	94.5%
COc1cc2nc(N3CCC[C@H](NC4=CC(=O)c5ccccc5C4=O)C3)nc(N)c2cc1OC	-100% (active)

Compound	growth
O=C1C(N2CCOCC2)=Cc2cccc3cccc1c23	97.5%
CCOC(=O)c1c(-c2cc(OC)c(OC)c(OC)c2)csc1N	94.7%
N#Cc1c(-c2cccc(F)c2)cc(-c2ccc(Br)s2)[nH]c1=O	83.6%
COc1ccc(NC(=O)c2ccc3c(c2)nc(-c2ccc(Cl)cc2)n3-c2cc(C(C)(C)C)[nH]n2)cc1	87.6%
Oc1cccc(Nc2nc(-c3ccccn3)cs2)c1	98.3%
O=S(=O)(/N=C1C=C/C(=N\S(=O)(=O)c2ccccc2)c2ccccc2\1)c1ccccc1	123%
O=C(COc1cccc(/C=C2\COc3ccccc3C2=O)c1)c1ccccc1	90.4%
Cc1ccc(S(=O)(=O)N2CCc3ccc(O)c4c3C2Cc2cc(Cl)ccc2-4)cc1 (stereo unspecified)	58.2%
COc1ccc(OC)c(C2C(C#N)=C(N)Oc3cc(O)ccc32)c1 (stereo unspecified)	104%
CC(=O)N(CC(O)CO)c1c(I)c(C(=O)NCCO)c(I)c(C(=O)NCC(O)CO)c1I (stereo unspecified)	100%
N#CC1=C(N)Oc2cc(N)ccc2C1c1ccc(F)cc1 (stereo unspecified)	83.6%
CCN(CC)CCCNc1ccc(C)c2sc3ccccc3c(=O)c12	51.5%
COc1ccc(/C=C2\Oc3cc(C)c(Cl)cc3C2=O)cc1OC	92.7%
Cc1nc2ccc(Cl)cc2n1C	106%
COc1ccc(/C=N/NC(=O)c2cnn(CC(O)Cc3ccccc3)c2N)cc1OC1CCCC1 (stereo unspecified)	87.3%
COc1ccc(-c2csc3c2-n2cccc2C3=O)cc1O	15.6%
COc1cc(C(F)(F)F)ccc1-c1cc(-c2ccc(F)cc2)n[nH]1	91.2%
C[C@@H](Oc1cc(-c2cnn(C3CC4(CCNCC4)C3)c2)cnc1N)c1c(F)ccc(Cl)c1Cl	-90.7% (active)
CC(C)NCC(O)COc1ccc(CCOCC2CC2)cc1 (stereo unspecified)	107%

Source: PubChem BioAssay (NCI)
